This note sets out measurements from PubChem BioAssay.

Usually inhibition stands for the relative decrease from the control value, in per cent.

Calls of active or inactive are those of the source.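 Rule for the calls, unless noted: active = inhibition above 20% together with a positive visual image hit; inconclusive = visual image hit but inhibition not above 20%; inactive = no visual image hit.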

The nature of assay [1]: inhibitors of TNFa-induced NFkB p65 translocation, primary screen, imaging, HUVEC, MLSMR starter and 10KST1 sets (AID 438).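 For inhibition: signal is the nuclear over cytoplasmic p65 intensity ratio per well.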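 Note: compound added about 3h40 before a 20 min TNFalpha stimulation.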 The note with it: HUVEC TNFa-induced p65 nuclear translocation; cell count: measured here: nuclei count (cytotoxicity indicator), at 2.08 µM; inhibition: at 2 µM, stronger effect = higher value, 0% TNFa-plus-vehicle, 100% no-TNFa wells.
Assay [2] can be described thus: reduction of polyQ htt aggregates in cells – imaging, exon1htt(103Q)mCFP cells, high-content imaging, primary screen (AID 483;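 active = visual image review flags a hit and inhibition of aggregation exceeds 20%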;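 note: compound exposure lasted 3 days before fixation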;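 for nuclei count: percent of the per-plate median nuclei count of sample wells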). The note with it: exon1htt(103Q)mCFP cell line, aggregate imaging, at 2 µM; inhibition of aggregation: stronger effect = higher value; nuclei count: measured here: cell count, toxicity.
The nature of assay [3]: endothelial E-selectin expression blockers – imaging, HUVEC, immunofluorescence, MLSMR starter and 10KST1 sets, primary screen (AID 487;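 active = visually confirmed hit in the image check and inhibition above 20%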;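 for inhibition: signal is fraction of cell area covered by stained E-selectin grains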;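 for nuclei count: 100% = median nuclei count of all wells on the same plate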). The note with it: HUVEC TNFalpha-induced E-selectin immunofluorescence imaging, at 2 µM; inhibition: stronger effect = higher value; nuclei count: measured here: cell number, toxicity.
Assay [4] concerns the target Voltage-gated potassium channel subunit beta-2 (Rattus norvegicus) (UniProt P62483). Put plainly: inhibitors of rat Kvbeta2 reductase activity – biochemical, NADPH fluorescence, primary screen (AID 622;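 active = fluorescence slope higher than the sample average by over 3 SD, cut at about -0.22 in these data, passing the limit was not always enough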;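 note: slope of raw intensity against log time taken from 70 to 1610 s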). The note with it: recombinant KvBeta, 4-cyanobenzaldehyde reduction, at 10 µM, stronger effect = higher value.
For assay [5] the target is unchanged. Description: enhancers of rat Kvbeta2 NADPH turnover – biochemical, NADPH fluorescence, primary screen (AID 623;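 active = NADPH fluorescence slope more negative than the mean of all samples by about 3 SD, 99.7% confidence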;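 note: fluorescence intensity change per second fitted from 20 to 320 s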). The note with it: Recombinant KvBeta, NADPH fluorescence decrease slope, 10 min; at 10 µM; stronger effect = lower value.
Assay [6] deals with Alpha-2C adrenergic receptor (Homo sapiens) (UniProt P18825). Description: compounds altering alpha2C-coupled GIRK flux – cell-based, HEK293 alpha2C/GIRK1/2, thallium flux, primary screen (AID 624;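 active = fluorescence slope after compound addition differing from the mean of all screened samples at 99.7% confidence, in either direction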;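 note: slope of fluorescence ratio to pre-addition baseline per second over 15 to 24 s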). The note with it: thallium flux BTC fluorescence, at 10 µM, actives lie on both sides.
Assay [7] is described as follows: blockers of RIG-like receptor reporter activation – cell-based, Sendai virus stimulus, luciferase, 10K MLSCN set, TLR/RLR signaling modifier project, primary screen (AID 602276;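 active = inhibition at or above 50% at 10 µM; inactive = inhibition below 50%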;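 note: firefly luciferase from ISG56 promoter only with Renilla not read in this screen; 0% = Sendai virus plus DMSO and 100% = medium plus DMSO without virus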). The note with it: HEK293 RL24 IRF3 luciferase reporter, at 10 µM, stronger effect = higher value. For orientation: In a reporter assay the amount or activity of a reporter protein is the signal.
Assay [8] in a line: TLR3 IRF3 reporter activation blockers – cell-based, poly I:C stimulus, luciferase, 10K MLSCN set, primary screen (AID 602277;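 active = inhibition of the reporter signal at or above 50%; inactive = inhibition below 50%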). The note with it: HEK293-TLR3 RL24 IRF3 luciferase reporter, at 10 µM, stronger effect = higher value.

Chain of Alpha-2C adrenergic receptor (Homo sapiens) (P18825 whole entry, looked up): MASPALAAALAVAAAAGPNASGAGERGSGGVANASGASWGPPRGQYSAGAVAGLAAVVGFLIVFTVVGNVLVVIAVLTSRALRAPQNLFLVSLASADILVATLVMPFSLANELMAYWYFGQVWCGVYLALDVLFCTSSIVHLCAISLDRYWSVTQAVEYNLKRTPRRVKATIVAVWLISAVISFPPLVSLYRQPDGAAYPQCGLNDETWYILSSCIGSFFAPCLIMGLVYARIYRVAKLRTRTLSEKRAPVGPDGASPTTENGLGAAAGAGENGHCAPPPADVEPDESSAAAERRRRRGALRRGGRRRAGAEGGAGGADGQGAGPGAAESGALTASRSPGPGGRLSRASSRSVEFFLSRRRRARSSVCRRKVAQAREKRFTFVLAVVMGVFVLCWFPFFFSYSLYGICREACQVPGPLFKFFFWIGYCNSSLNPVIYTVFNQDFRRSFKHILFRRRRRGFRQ
Chain of Voltage-gated potassium channel subunit beta-2 (Rattus norvegicus) (P62483 whole entry, looked up): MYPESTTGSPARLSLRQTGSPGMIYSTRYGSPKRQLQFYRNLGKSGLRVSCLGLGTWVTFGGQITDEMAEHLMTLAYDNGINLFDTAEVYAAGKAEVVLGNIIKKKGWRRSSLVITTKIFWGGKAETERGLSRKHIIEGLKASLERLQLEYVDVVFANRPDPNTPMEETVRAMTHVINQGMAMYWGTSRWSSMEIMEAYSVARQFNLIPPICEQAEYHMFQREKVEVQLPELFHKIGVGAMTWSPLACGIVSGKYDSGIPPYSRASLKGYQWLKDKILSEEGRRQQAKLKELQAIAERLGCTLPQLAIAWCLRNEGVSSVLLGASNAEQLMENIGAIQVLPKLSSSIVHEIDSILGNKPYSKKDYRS

`Cn1c(-c2ccccc2)cc(=O)c2ccccc21`: in assay [1], the cell count worked out at 419. Further, the inhibition is -3.8% (inactive) in assay [1], -39.8% (inactive) in assay [3], 9.11% (inactive) in assay [7] and 16.3% (inactive) in assay [8]. The inhibition of aggregation in assay [2] was 2.5% (inactive). Further, the values for the nuclei count in assay [2] and in assay [3] were 92.7% and 118%, respectively. The fluorescence slope in assay [4] was -0.457 (inactive). Also, in assay [5], the NADPH fluorescence slope is 3.9e-05 (inactive). Moreover, the slope in assay [6] is 0.00556 (inactive).

In the case of `CCOC(=O)N1CCC(NC(=O)CN2C(=O)CCSc3ccccc32)CC1`, the cell count in assay [1] came to 807. The inhibition in assay [1] was -8.5% (inactive); in assay [3] it was -78% (inactive); in assay [7], 4.21% (inactive); in assay [8], 1.38% (inactive). Also, the inhibition of aggregation in assay [2] is 5.8% (inactive). The nuclei count in assay [2] was 101%; in assay [3], 108%. In assay [4], the fluorescence slope was -0.515 (inactive). The NADPH fluorescence slope in assay [5] is -3.1e-05 (inactive). Moreover, the slope in assay [6] is 0.00644 (inactive).

`O=C(CSc1ncnc2ccccc12)NCCCO`: the cell count in assay [1] stood at 458. The inhibition in assay [1] is -11% (inactive); in assay [3] it was 7.4% (inactive); in assay [7], 15.3% (inactive); in assay [8], 26.4% (inactive). Further, the inhibition of aggregation in assay [2] was -1.4% (inactive). The values for the nuclei count in assay [2] and in assay [3] were 104% and 101%, respectively. Also, in assay [4], the fluorescence slope was -0.628 (inactive). In addition, in assay [5], the NADPH fluorescence slope was 8.9e-06 (inactive). The slope in assay [6] is 0.00699 (inactive).

With `Cc1ccc2cc3cc(C(=O)NCCN4CCOCC4)oc3nc2c1`, the cell count in assay [1] was 760. Moreover, the inhibition is -5% (inactive) in assay [1], -36.3% (inactive) in assay [3], 7.18% (inactive) in assay [7] and 8.18% (inactive) in assay [8]. Moreover, in assay [2], the inhibition of aggregation is 3.7% (inactive). In addition, the nuclei count in assay [2] worked out at 105%; in assay [3], 111%. In assay [4], the fluorescence slope was -0.0588 (inactive). Moreover, the NADPH fluorescence slope in assay [5] is -2.5e-05 (inactive). In assay [6], the slope is 0.00283 (inactive).

As to `O=C(NCCSc1c[nH]c2ccccc12)c1ccc(Br)o1`, the cell count in assay [1] was found to be 564. Besides, the inhibition is 3.9% (inactive) in assay [1], -35.7% (inactive) in assay [3], 6.55% (inactive) in assay [7] and -6.47% (inactive) in assay [8]. Moreover, the inhibition of aggregation in assay [2] is -4.5% (inactive). Further, the nuclei count in assay [2] came to 114%; in assay [3] it was 113%. In addition, the fluorescence slope in assay [4] is -0.559 (inactive). Further, the NADPH fluorescence slope in assay [5] is -4.4e-05 (inactive). In addition, the slope in assay [6] was 0.00687 (inactive).

Consider `O=C(O)c1ccccc1S(=O)(=O)NCC(O)COc1ccc(Br)cc1` (centres undefined), for which the cell count in assay [1] was 435. In addition, the inhibition in assay [1] was 3.5% (inactive); in assay [3] it was 31.4% (inactive); in assay [7], 10.6% (inactive); in assay [8], 14.4% (inactive). Moreover, the inhibition of aggregation in assay [2] was -17% (inactive). Moreover, the nuclei count in assay [2] turned out to be 106%; in assay [3] it was 81.4%. Further, the fluorescence slope in assay [4] is -0.39 (inactive). In addition, the NADPH fluorescence slope in assay [5] is 2.1e-05 (inactive). Besides, in assay [6], the slope is 0.00443 (inactive).

Take `O=C(Cn1ncc2c(=O)oc3ccccc3c21)NCC1CCCO1` (centres undefined): the cell count in assay [1] was found to be 725. Moreover, the inhibition in assay [1] was 6.6% (inactive); in assay [3] it was -40.1% (inactive); in assay [7] it was 4.27% (inactive); in assay [8], 9.41% (inactive). Also, the inhibition of aggregation in assay [2] was -2.2% (inactive). The nuclei count was found to be 111% in assay [2] and 125% in assay [3]. For the same compound, the fluorescence slope in assay [4] was -0.61 (inactive). The NADPH fluorescence slope in assay [5] was -1.2e-05 (inactive). Further, in assay [6], the slope was 0.0073 (inactive).

Take `Cn1c(C(=O)Nc2ccc3c(c2)OCO3)cc2c(=O)n(C)c3ccccc3c21`: the cell count in assay [1] was determined as 683. In addition, the inhibition is 7% (inactive) in assay [1], -20.2% (inactive) in assay [3], -13.1% (inactive) in assay [7] and -11.2% (inactive) in assay [8]. In assay [2], the inhibition of aggregation is -6.4% (inactive). Further, the nuclei count in assay [2] and in assay [3] was 104% in each case. Besides, in assay [4], the fluorescence slope is -0.264 (inactive). In addition, the NADPH fluorescence slope in assay [5] was -2.8e-06 (inactive). Also, the slope in assay [6] is 0.00554 (inactive).

As for `COc1cc2c(cc1OC)-c1nnc(-c3cccs3)n1C(C)(C)C2`, the cell count in assay [1] was 814. The inhibition in assay [1] is 1.2% (inactive); in assay [3], -58.9% (inactive); in assay [7], 6.77% (inactive); in assay [8], 18.5% (inactive). For the same compound, the inhibition of aggregation in assay [2] is -30.2% (inactive). In addition, the nuclei count in assay [2] came out at 106%; in assay [3], 114%. Besides, in assay [4], the fluorescence slope was -0.601 (inactive). Besides, in assay [5], the NADPH fluorescence slope is -1.8e-05 (inactive). Besides, the slope in assay [6] was 0.00581 (inactive).

For the compound `Cc1cc(C)c(C(=O)CSc2nnc(-c3ccccc3Br)o2)cc1C`, the cell count in assay [1] turned out to be 433. Further, the inhibition is 2.9% (inactive) in assay [1], -64.9% (inactive) in assay [3], 9.09% (inactive) in assay [7] and 3.14% (inactive) in assay [8]. Besides, the inhibition of aggregation in assay [2] is -0.1% (inactive). Besides, the nuclei count in assay [2] came out at 97.3%; in assay [3], 124%. For the same compound, in assay [4], the fluorescence slope was -0.397 (inactive). The NADPH fluorescence slope in assay [5] was -2.6e-05 (inactive). Also, in assay [6], the slope is 0.00604 (inactive).

In the case of `Cc1ccc(CSC2=NCCN2C(=O)c2ccco2)cc1`, in assay [1], the cell count is 661. Moreover, the inhibition is 1.3% (inactive) in assay [1], -11.6% (inactive) in assay [3], -0.0387% (inactive) in assay [7] and 0.194% (inactive) in assay [8]. In assay [2], the inhibition of aggregation was -14.6% (inactive). The nuclei count amounted to 106% in assay [2] and 115% in assay [3]. In addition, the fluorescence slope in assay [4] was -0.613 (inactive). Further, the NADPH fluorescence slope in assay [5] is -1.3e-05 (inactive). In addition, the slope in assay [6] was 0.00684 (inactive).

`CCOC(=O)N1CCN(Cc2nc3c(c(=O)n(C)c(=O)n3C)n2Cc2ccccc2)CC1`: in assay [1], the cell count came out at 598. Further, the inhibition in assay [1] is 2.9% (inactive); in assay [3], 0.1% (inactive); in assay [7], 9% (inactive); in assay [8], 14.8% (inactive). In addition, the inhibition of aggregation in assay [2] is -8.1% (inactive). The nuclei count is 120% in assay [2] and 115% in assay [3]. Besides, the fluorescence slope in assay [4] was -0.538 (inactive). Also, the NADPH fluorescence slope in assay [5] is -3.9e-05 (inactive). The slope in assay [6] is 0.00607 (inactive).

In the case of `CCCc1cc(-n2ccnc2)n2c(nc3ccccc32)c1C#N`, in assay [1], the cell count was determined as 571. Moreover, the inhibition is 8.7% (inactive) in assay [1], 30.6% (inactive) in assay [3], 16.6% (inactive) in assay [7] and 47.3% (inactive) in assay [8]. The inhibition of aggregation in assay [2] was -11.1% (inactive). Besides, the nuclei count in assay [2] came out at 98.8%; in assay [3], 99.8%. The fluorescence slope in assay [4] is -0.51 (inactive). The NADPH fluorescence slope in assay [5] is 1.6e-06 (inactive). Besides, the slope in assay [6] was 0.00652 (inactive).

As to `CCOc1ccccc1NC(=O)CCSc1nc2n[nH]c(C)c2c(=N)n1-c1ccccc1Cl`, in assay [1], the cell count was determined as 621. In addition, the inhibition in assay [1] is -10.2% (inactive); in assay [3], 30.1% (inactive); in assay [7], 3.64% (inactive); in assay [8] it was 5.23% (inactive). Further, the inhibition of aggregation in assay [2] is -22.3% (inactive). Besides, the nuclei count in assay [2] amounted to 77.9%; in assay [3], 62.2%. For the same compound, the fluorescence slope in assay [4] is -0.417 (inactive). Also, the NADPH fluorescence slope in assay [5] is -4.1e-05 (inactive). For the same compound, in assay [6], the slope is 0.00336 (inactive).
